According to PubChem BioAssay AID651718 (The Scripps Research Institute Molecular Screening Center, 2012):
Screen size: about 360,000 compounds; about 2,700 (0.75%) were called active. The full list was thinned out, with actives kept by preference. Values without a mark were called inactive. Cut-off read from the data, not from the text of the source: active = inhibition above about 4.5%; inactive = the rest.

System: Methionine sulfoxide reductase A (Bos taurus)
Test: inhibition of methionine sulfoxide reductase A – biochemical, absorbance, bovine, HTS, primary screen (AID 651718);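 note: 0% = vehicle wells with enzyme and 100% = reference inhibitor wells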
Settings: purified bovine MsrA, absorbance read-out; at 15.5 µM; stronger effect = higher value

SMILES | inhibition
COc1cc(/C=N/NC(=O)Nc2ccccc2)ccc1OCCOc1ccccc1C | 0.83%
CC(C)[C@H]1COCCS(=O)(=O)N1Cc1ccccc1-c1cccc2c1sc1ccccc12 | 1.34%
Cc1cc(C)nc(N2C(=O)CC(Cc3ccccc3)C2=O)n1 (stereo unspecified) | -1.66%
COc1ccc(S(=O)(=O)N2CCOCC2)cc1NC(=O)CSc1nnc(NC2CC2)s1 | 1.12%
COC(=O)Cc1nnn2c1[C@H](C)[C@H](c1ccccc1Br)OCC2 | 0.32%
CC(C)Cc1oc(C(=O)O)cc1CN | -1.34%
CC(C)OP(=O)(OC(C)C)C(Nc1ccccc1)c1cccc([N+](=O)[O-])c1 (stereo unspecified) | 1.56%
Cc1ccc2nc(CN(C)C(=O)[C@@H](Cc3ccccc3)NC(=O)[C@H]3O[C@@H](n4ccc(=O)[nH]c4=O)[C@H](O)[C@@H]3O)[nH]c2c1 | 0.5%
CCOc1cc(/C=N/NC(=O)c2ccc(CSc3nncn3C)cc2)ccc1OCC(=O)N1CCOCC1 | 4.92% (active)
CCOC(=O)C1=CCC2C(=O)N(Cc3ccccc3)C(=O)C12 (stereo unspecified) | -0.57%
Cc1cc(C)c(S(=O)(=O)NCCCN2CCOCC2)cc1Br | -0.29%
Cc1cccc(C(=O)NC2CCN(CC(=O)Nc3cccc(Cl)c3)CC2)c1 | -0.97%
CCCCn1c(N)c(N(CCOC)C(=O)COc2c(C)cccc2C)c(=O)[nH]c1=O | 0.79%
CCCC(=O)N1CCC1(C)C(=O)NS(=O)(=O)c1ccc(Cl)cc1 (stereo unspecified) | -0.68%
COc1cccc(-c2ccc(SCC(=O)N3CCN(c4ccccc4)CC3)nn2)c1 | -0.38%
CCOC(OCC)c1ccc(/C=C\c2nccc(N)n2)cc1 | 4.82% (active)
COC(=O)c1cc2c(c3c4cc(F)ccc4n(S(=O)(=O)c4ccccc4)c13)C(=O)N(Cc1ccccc1OC)C2 | 1.35%
COC(=O)c1c(-c2ccc(OC)cc2)c2c(c3c4ccccc4n(S(=O)(=O)c4ccc(C)cc4)c13)C(=O)N(C)C2 | 1.59%
Cc1cc(C)nc(S/C=C/C(=O)c2ccccc2)n1 | 5.17% (active)

SMILES | inhibition
O=C1C=C(c2cccc(Cl)c2O)C[C@@H](c2ccc(F)cc2)C1 | -0.68%
COc1ccc(C2=CN(Cc3ccccc3)C(c3ccc(OC)cc3)CC2=O)cc1 (stereo unspecified) | -0.65%
CCC(=O)Nc1c(S(=O)(=O)c2ccccc2)c2nc3ccccc3nc2n1Cc1ccccc1 | 2.69%
COc1ccc(C2=NS(=O)(=O)N(C)C(C(=O)N(C)Cc3ccccc3)=C2)cc1 | 3.53%
Cc1cc(Br)cn2c(Cc3ccccc3C(F)(F)F)c(-c3ccc(C#N)cc3)nc12 | -0.24%
CCOC(=O)C(C)n1cnc2scc(-c3ccc(C)c(C)c3)c2c1=O (stereo unspecified) | 8.45% (active)
CS(=O)(=O)c1ccc2nc(NC(=O)c3ccc(Cl)nc3)sc2c1 | 4.77% (active)
COc1ccc(NC(=O)N(C)C[C@@H]2OCCCC[C@@H](C)Oc3ccc(NC(=O)NC4CCCCC4)cc3C(=O)N([C@H](C)CO)C[C@@H]2C)cc1 | -0.24%
COc1ccc2[nH]c(=O)c(CNc3ccc(C)c(C)c3)cc2c1 | 1%
O=C(NS(=O)(=O)c1cccs1)[C@H]1O[C@@H](n2ccc(=O)[nH]c2=O)[C@H](O)[C@@H]1O | -0.74%
CC[C@H](NC(=O)[C@H](Cc1ccccc1)NC(=O)[C@H]1O[C@@H](n2cnc3c(=O)[nH]c(N)nc32)[C@H](O)[C@@H]1O)c1ccccc1 | 0.98%
O=C(NCc1ccccc1)[C@@H]1CCCN1C(=O)[C@@H](NS(=O)(=O)c1ccc(F)cc1F)C1CCCCC1 | 0.41%
Cc1occc1C(=O)N/N=C/c1ccc(-c2cccc([N+](=O)[O-])c2)o1 | 4.99% (active)
O=C(COC(=O)COc1cc(Cl)c(Cl)cc1Cl)NC1CC1 | 3.33%
COc1ccc(S(=O)(=O)N(C)CC(=O)N2CCCC2)cc1Cl | -0.26%
CCOc1cc(/C=C2\SC(N3CCCC(C)C3)=NC2=O)ccc1O (stereo unspecified) | 3.02%
COC(=O)[C@]1(Cc2ccccc2)NC=C(C(=O)c2ccccc2)[C@@H]1c1cccc(OC)c1 | 1.03%
Cc1ccc(C(=O)Nc2ccccc2-c2ccccc2)cc1S(=O)(=O)Nc1ccccc1 | 4.76% (active)
CCOC(=O)/C=C/c1ccccc1O | 1.24%

SMILES | inhibition
CCOC(=O)C(C)n1cnc2c(nnn2-c2ccc(F)cc2)c1=O (stereo unspecified) | -0.86%
C=CCNC(=S)NNC(=O)c1ccc(Br)o1 | -0.22%
COc1ccc(-c2cc3ccc(OCc4nn[nH]n4)cc3oc2=O)cc1 | 6.87% (active)
NC(=S)NN=Cc1ccc(OC(=O)COc2cc(Cl)c(Cl)cc2Cl)cn1 | 4.84% (active)
Cc1ccc(S(=O)(=O)Oc2ccc(/C=N/NC(=O)c3c(Cl)cnn3C)cc2)cc1 | 0.98%
O=C(N/N=C/c1ccco1)c1ccc(C(=O)N/N=C/c2ccco2)o1 | 10% (active)
CN(C)C(=O)N1CCN(C(=O)[C@@H](Cc2ccccc2)NC(=O)[C@H]2O[C@@H](n3ccc(N)nc3=O)[C@H](O)[C@@H]2O)CC1 | 0.17%
COC(=O)Cc1nnn2c1[C@H](C)[C@H](c1ccccc1[N+](=O)[O-])OCC2 | 0.24%
C/C(=N\OCC(=O)Nc1ccc(Br)cc1)c1cccs1 | 0%
Cc1[nH]c2ccccc2c1/C=N/NC(=O)CNC(=O)c1ccc2c(c1)OCO2 | 2.56%
Nc1nc2c(ncn2[C@@H]2O[C@H](C(=O)N[C@@H](Cc3ccccc3)C(=O)NCc3ccccc3)[C@@H](O)[C@H]2O)c(=O)[nH]1 | -0.25%
CCOc1cc(/C=N/NC(=O)c2ccncc2)cc(Br)c1O | 2.43%
O=[N+]([O-])c1ccccc1Nc1ccc(O)cc1 | 2.41%
CC(=O)N1C[C@@H](CO)[C@@H](N(C)C(=O)C(C)(C)C)C[C@H]1c1ccccc1Br | 0.66%
Cc1c(C=O)c2ccccc2n1CC(=O)O | 2.23%
COc1ccc(C(=O)CSc2nc(C)cc(C)n2)cc1[N+](=O)[O-] | 11.2% (active)
O=C(C(=O)N1CCC(CNC(=O)c2cccnc2Cl)CC1)c1cccs1 | 0.64%
Cc1ccc(NNC(=O)c2cccs2)cc1Cl | -0.8%
